Compound activity as filed in PubChem BioAssay.
Cruzain inh Det: qHTS Assay for Promiscuous and Specific Inhibitors of Cruzain (with detergent); Cruzipain (Trypanosoma cruzi), P25779; purified cruzain, Z-FR-AMC fluorescence, 0.01% Triton; Potency, µM, inactives show max response, negative = inhibition, hits mostly inhibitors; 0.43% of 200,000 active; AID 1478, 2009;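 further: plate controls were neutral wells for no effect and buffer without enzyme for full effect; nearly all actives have a fitted effect of over 40% in size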
Target sequence (P25779 123-467 limits assumed): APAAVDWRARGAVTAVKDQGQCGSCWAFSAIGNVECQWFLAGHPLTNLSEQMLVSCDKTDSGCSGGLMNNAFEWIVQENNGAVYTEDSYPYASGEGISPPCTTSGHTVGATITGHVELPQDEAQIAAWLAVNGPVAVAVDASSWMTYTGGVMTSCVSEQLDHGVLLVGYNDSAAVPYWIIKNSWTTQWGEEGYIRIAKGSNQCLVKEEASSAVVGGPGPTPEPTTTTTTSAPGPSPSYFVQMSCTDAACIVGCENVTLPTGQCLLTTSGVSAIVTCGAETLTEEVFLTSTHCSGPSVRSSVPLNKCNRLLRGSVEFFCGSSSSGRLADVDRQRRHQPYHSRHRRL
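Cysteine protease activity tested under reducing, mildly acidic conditions (100 mM sodium acetate pH 5.5, 5 mM DTT) plus 0.01% Triton X-100. Cruzain 1.5 nM; substrate Z-FR-AMC 2 uM; 15 min compound preincubation at room temperature.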
Cruzain noTriton: qHTS Assay for Promiscuous and Specific Inhibitors of Cruzain (without detergent). purified cruzain, Z-FR-AMC fluorescence, no detergent. Cruzipain (Trypanosoma cruzi), P25779. 2.3% of 200,000 active. Potency, µM, inactives show max response, negative = inhibition, actives largely listed as inhibitors;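 further: plate controls were enzyme without inhibitor for no effect and buffer without enzyme for full effect; nearly all actives have a fitted effect of over 40% in size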
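Detergent-free condition (0.00005% Triton X-100) in acetate buffer pH 5.5 with DTT. 1.5 nM enzyme and compound were pre-mixed 15 min, then 2 uM Z-FR-AMC substrate added; reaction progress from fluorescence change between first and third reads (60 s).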
Papain counter: qHTS Assay for Inhibitors of Papain: Counterscreen for Cruzain Assay | shares compounds with Cruzain inh Det | purified papain, Z-FR-AMC fluorescence cleavage | 41% of 410 active | Potency, µM, inactives show max response, negative = inhibition, actives largely listed as inhibitors;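 further: 0% = no-compound wells and -100% = no-enzyme wells; nearly all actives have a fitted effect of over 35% in size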
Target sequence (P00784 whole entry, looked up): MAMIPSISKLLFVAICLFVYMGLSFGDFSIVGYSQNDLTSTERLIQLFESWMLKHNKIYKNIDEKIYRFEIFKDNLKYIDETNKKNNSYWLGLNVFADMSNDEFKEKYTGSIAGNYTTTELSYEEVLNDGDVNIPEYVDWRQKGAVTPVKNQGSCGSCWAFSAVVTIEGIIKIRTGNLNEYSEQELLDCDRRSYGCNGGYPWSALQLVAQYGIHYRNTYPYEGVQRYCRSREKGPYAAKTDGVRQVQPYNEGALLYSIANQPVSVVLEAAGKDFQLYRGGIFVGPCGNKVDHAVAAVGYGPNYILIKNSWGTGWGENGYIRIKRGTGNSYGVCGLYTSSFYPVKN
Numbers without * were called inactive; ? = inconclusive; . = no result given. Shown are actives, neighbours in structure and some others; about 2.5% of the full set was active somewhere. The call rests on the fitted dose curve; in most records, active means well fitted curve in the direction sought with a large enough effect; inconclusive means small, poorly fitted or top-dose-only effect, or another doubt; inactive means no such curve, though single readings can be large; an effect the other way counts as inactive or inconclusive. Potency means the concentration at half of the fitted maximal effect.

SMILES | Cruzain inh Det | Cruzain noTriton | Papain counter
Cc1ccc(CNc2oc(-c3ccco3)nc2S(=O)(=O)c2ccccc2)cc1 | ? | 32µM* | .
C[C@@H]1C[C@@H]([C@@H](C)CC2CC(=O)NC(=O)C2)C(=O)[C@@H](C)C1 | -1% | -3% | .
CN1CCN(C(=O)CSc2nc(-c3ccncc3)ccc2C#N)CC1 | -5% | 2% | .
CCOc1ccc(C(=O)CSc2nnc(N)s2)cc1 | -6% | 25µM* | .
CCOC(=O)c1c(Nc2cccc(O)c2)nnc(-c2ccccc2)c1-c1ccccc1 | -12% | 6% | .
O=C(NCCc1csc(-c2ccc(Cl)cc2)n1)c1cccs1 | -8% | -7% | .
Cc1ccccc1OCC(=O)NCCc1nc2ccccc2[nH]1 | 5µM* | 3.2µM* | .
CCc1ccc(NC(=O)Cn2nc(C(F)(F)F)c3c2CCC3)cc1 | -3% | -18% | .
Cc1ccc(C)c(N2CCN(c3nc4c(S(=O)(=O)c5ccccc5)nnn4c4ccc(Cl)cc34)CC2)c1 | 0% | -9% | .
COc1ccc(NC(=O)CSCc2cc(=O)c3cc(Cl)ccc3[nH]2)cc1 | 3% | -8% | .
O=C(CCCOc1ccc(Cl)cc1Cl)NNC(=O)c1ccc(NC(=O)c2ccccc2)cc1 | -4% | 4µM* | .
COc1ccc(N=Cc2nc(-c3ccccc3)oc2OC(=O)c2ccccc2)cc1 | 10µM* | 16µM* | -24%
Cc1ccsc1C(=O)OCC(=O)Nc1ccc(Cl)cc1C(F)(F)F | 3% | -3% | .
CCc1cccc(C)c1NC(=O)CCCn1c(C)c2cnn(-c3ccccc3)c(=O)c2c1C | -3% | 27% | .
CC(Oc1ccc(F)cc1)C(=O)N1CCC(c2nc3ccccc3s2)CC1 (configuration not stated) | -12% | ? | .
COc1ccc(-c2nc3c(=O)n(C)c(=O)nc-3n(C)n2)cc1 | . | . | -10%
Cc1cc(NC(=O)CC2CCCC2)n(-c2nc3ccccc3[nH]2)n1 | -7% | -12% | .
CCn1nnc2cc(C(=O)Nc3ccc(C)c(Cl)c3)ccc21 | 3% | -8% | .
COc1ccc(NC(=O)Cn2cc(S(=O)(=O)c3ccc(C)cc3)c(=O)c3ccccc32)cc1OC | -6% | ? | .
CC12CCC3c4ccc(OCc5ccccc5)cc4CCC3C1CC(O)C2O (configuration not stated) | -1% | ? | .
N#Cc1ccc(NC(=O)COC(=O)CNC(=O)C2CCCCC2)cc1 | 4µM* | 4µM* | -17%
NC(=O)c1cc[n+](CC2=C(C(=O)O)N3C(=O)[C@@H](NC(=O)[C@@H](c4ccccc4)S(=O)(=O)[O-])[C@H]3SC2)cc1 | -4% | 6% | .
CCOc1ccc(CNC(=O)C(C)n2ncn3cccc3c2=O)cc1 (configuration not stated) | -2% | 3% | .
Cc1ccnc(NC(=O)c2ccc(COc3ccc(Cl)cc3)o2)c1 | -6% | 1% | .
CCC(C(=O)NCc1ccccc1)n1ncn2c(cc3occc32)c1=O (configuration not stated) | -3% | 7% | .
SMILES | Cruzain inh Det | Cruzain noTriton | Papain counter
COc1ccc(-c2cnnn2-c2ccc(NC(=O)/C=C/c3ccc(OC)c(OC)c3)cc2)cc1 | 3.5µM* | 13µM* | -14%
CN(C)S(=O)(=O)c1cccc(-c2nn(-c3ccccc3)cc2/C=C(\C#N)c2nc3ccccc3[nH]2)c1 | -3% | ? | .
O=C(Nc1nc(-c2ccc(S(=O)(=O)N3CCCCCC3)cc2)cs1)c1cccs1 | -5% | 3.2µM* | 2%
Cc1cc(F)ccc1NC(=O)C1CCCN(S(=O)(=O)c2ccc3c(c2)CCCC(=O)N3)C1 (configuration not stated) | 0% | 2% | .
O=C(COC(=O)CCSc1ccccc1)Nc1ccc(F)cc1Cl | ? | -12% | .
CC(=O)Nc1nonc1-c1nnc(SCC(=O)Nc2ccc(C)c(Cl)c2)n1-c1ccccc1 | -2% | -6% | .
Cc1cccc(Nc2nc(NCC3CCCO3)nc(N)c2[N+](=O)[O-])c1 (configuration not stated) | -3% | 22% | .
Cc1cccc(C(=O)NCC(=O)OCc2cc(=O)n3nc(C4CCCCC4)sc3n2)c1 | -3% | 2% | .
COc1ccc(CNC(=O)CSc2ncc(S(=O)(=O)c3ccc(Br)cc3)c(=O)[nH]2)cc1 | -9% | ? | .
CCOC(=O)c1ccc(OCC2c3cc(OC)c(OC)cc3CCN2C(=O)Cc2ccc(OC)c(OC)c2)cc1 (configuration not stated) | 1% | ? | .
O=C1/C(=C/c2ccco2)CCc2ccccc21 | 2.2µM* | 2µM* | 28µM*
O=C(CSc1nnc(SCc2cccc3ccccc23)s1)N/N=C/c1c[nH]c2ccccc12 | -4% | 1% | .
CCCNc1nc(C#N)nc(Nc2ccccc2)n1 | . | . | 1µM*
S=C(NCCN1CCOCC1)N/N=C/c1c2ccccc2cc2ccccc12 | -8% | ? | .
CCc1ccc(C(=O)c2cnc3ccc(C)cc3c2S(=O)(=O)c2ccc(OC)cc2)cc1 | -2% | -11% | .
COc1cccc(C(=O)Nc2cccc(OCc3cc(=O)n4c5c(sc4n3)CCCC5)c2)c1 | -1% | 1% | .
COc1ccc2c(=O)c3c(=O)n(Cc4ccco4)c(-c4ccc(C)cc4)nc3oc2c1 | -6% | -23% | .
CC[C@@H]1C(c2ccc(F)cc2)=NN(c2ccc(Br)cc2)[C@H]1C(=O)N1CCOC1=O | -6% | ? | .
CCOC(=O)CCc1nc2ccccc2[nH]1 | -5% | -1% | .
CCN1CCCC1CNc1ncnc2c1[nH]c1ccc(Cl)cc12 (configuration not stated) | 25µM* | 16µM* | -3%
C=CCOC(=O)NC(c1ccc(F)c(F)c1)C(C(=O)CCl)C(=O)OC (configuration not stated) | -21% | -5% | .
COc1ccc(-c2coc3cc4oc(=O)cc(C)c4cc23)cc1F | 3% | -27% | .
CCc1nnc(NC(=O)c2ccc(N3C(=O)CCC3=O)cc2)s1 | -8% | -2% | .
CCC(C)NC(=O)Cn1c(=O)n(Cc2ccc(C(=O)NCc3ccc(C)cc3)cc2)c(=O)c2ccccc21 (configuration not stated) | -1% | 1% | .
O=S(=O)(Nc1nc2ccccc2nc1Nc1cccc(S(=O)(=O)N2CCCCC2)c1)c1ccccc1 | -11% | 16µM* | .
SMILES | Cruzain inh Det | Cruzain noTriton | Papain counter
O=C(Nc1nccs1)C1CCCN(S(=O)(=O)c2cccc3cccnc23)C1 (configuration not stated) | 1% | 3% | .
Cc1cccc(-c2nnc(SCC(=O)Nc3ccc(C)c(C)c3)o2)c1 | -1% | -11% | .
CCOC(=O)C1=c2s/c(=C\c3cccnc3)c(=O)n2C(N)=C(C(=O)OC)C1c1cccnc1 (configuration not stated) | -8% | 14% | .
CCN(CC)c1nn2c(=O)c(C(=O)NCCc3ccccc3C)cnc2s1 | 9% | 5% | .
O=C(O)c1cc(-c2ccc(C(F)(F)F)cc2)nc2n[nH]c(-c3ccccc3)c12 | -2% | 8% | .
O=C(CNC(=O)C1CCCCC1)OCC(=O)c1ccccc1 | . | . | 16µM*
Cc1cccc(OCC(=O)Nc2nc3ccc([N+](=O)[O-])cc3s2)c1 | -1% | ? | .
Cc1ccc(C(=O)C(C(=O)/C=C/c2ccccc2)=C2SCCCS2)cc1 | -8% | 25µM* | .
Cc1cccc(C(=O)Nc2nc(-c3nnn(-c4cc(C)ccc4C)c3C)ns2)c1 | -1% | -1% | .
O=C(/C=C/c1ccc(Cl)c([N+](=O)[O-])c1)Nc1ccc(NC(=O)c2ccco2)cc1 | 3% | ? | .
O=C(CCCN1C(=O)/C(=C/c2cccs2)SC1=S)NNC(=O)c1ccccc1O | -4% | -12% | .
CCc1ccc(NC(=O)CSc2nc3c(c(=O)[nH]2)CN(Cc2ccc(C)cc2)CC3)cc1 | 7% | 1% | .
COc1ccc2c(c1)NC(c1ccc(OCC(C)C)cc1)=NC(c1ccncc1)=N2 | -2% | 29% | .
